# Source: PubChem BioAssay (NCI)
# This is part of a sample that, as a whole, favours compounds with a hit. Of some 83,000 tested, about 20% had one in any assay.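 Single-concentration screen, 48 h exposure, 96-well plates. Endpoint: percent growth. Below 10 = active.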 Unmarked numbers belong to inactive results. Active and inactive are the calls of the source.
# Assays:
# Assay in all cases: NCI-60 one-dose screen, 48 h (100 = growth as untreated, 0 = no growth, -100 = all killed)
# Conditions in all cases: 10 µM unless noted
# [1] = tested on: SR leukemia
# [2] = tested on: RPMI-8226 leukemia
# [3] = tested on: OVCAR-8 ovarian
# [4] = tested on: OVCAR-5 ovarian
# [5] = tested on: OVCAR-4 ovarian
# [6] = tested on: SK-OV-3 ovarian
# [7] = tested on: IGROV1 ovarian
# [8] = tested on: OVCAR-3 ovarian
# [9] = tested on: HS 578T breast
# [10] = tested on: NCI/ADR-RES ovarian
# [11] = tested on: T-47D breast
# [12] = tested on: BT-549 breast
# [13] = tested on: MDA-MB-435 melanoma
# [14] = tested on: SW-620 colon
# [15] = tested on: MCF7 breast
# [16] = tested on: HCT-116 colon
# [17] = tested on: HCC-2998 colon
# [18] = tested on: KM12 colon
SMILES,growth [1],growth [2],growth [3],growth [4],growth [5],growth [6],growth [7],growth [8],growth [9],growth [10],growth [11],growth [12],growth [13],growth [14],growth [15],growth [16],growth [17],growth [18]
Cc1noc(C)c1CSc1nc2ccccc2n1-c1ccccc1,69.7%,95.8%,102%,89%,69.1%,116%,77%,114%,102%,97.3%,93.8%,87.5%,100%,94.5%,94.9%,92.9%,112%,101%
Cn1ccnc1C(=O)/C=C/c1ccc(NC(=O)c2c(F)c(F)c(F)c(F)c2F)cc1,70.2%,80.6%,102%,111%,106%,129%,98.9%,107%,112%,108%,103%,98.2%,107%,105%,70.8%,101%,125%,105%
NC(N)=Nc1ccc(Oc2cccc(Nc3ccc(Cl)c(C(F)(F)F)c3)c2)cc1,-26.4% (active),33.7%,68.6%,58.8%,55.6%,82.6%,17.2%,35%,52%,91.6%,35.3%,77%,32.3%,30.2%,11.3%,27.5%,20.3%,7.04% (active)
COc1ccc(N2CCN(C3=C(Cl)C(=O)C(C)=C(C)C3=O)CC2)cc1,78.6%,89.4%,100%,110%,99.7%,96.7%,103%,113%,103%,101%,30%,117%,105%,113%,92.1%,99.3%,111%,107%
CCCC(=O)NC(c1cccnc1)c1cc(C(C)(C)C)c2cccnc2c1O (stereo not drawn),11.5%,24.5%,17.3%,40.8%,31.1%,7.42% (active),6.31% (active),12.4%,46.6%,21.2%,24.1%,24.8%,30.2%,34.2%,10.9%,21.7%,51.4%,18.8%
C=CCn1c(SCC(=O)Nc2ccc(C(=O)/C=C/c3ccc(Cl)cc3)cc2)nnc1-c1c[nH]c2ccccc12,71.1%,2.66% (active),76.1%,97.3%,66.9%,86.7%,58.1%,84%,91.5%,97.7%,60.5%,111%,83.5%,88.3%,9.26% (active),-46% (active),97.1%,80.4%
Cc1ccc2c(c1)Oc1nc(N)c(C#N)c(N)c1C2Sc1ccc(F)cc1 (stereo not drawn),-15.6% (active),-24.1% (active),-99.4% (active),-93.5% (active),-99.3% (active),-94.5% (active),-91.3% (active),-88.1% (active),-38.1% (active),-89.4% (active),-47.1% (active),-88.4% (active),-93.6% (active),-63.6% (active),-59.7% (active),-89.9% (active),-90.9% (active),-91.4% (active)
CCCCNNC(=O)c1ccc(-c2cccc(F)c2F)cc1,25.2%,5.02% (active),20.8%,24.9%,41.5%,47.2%,31.3%,44.6%,41.2%,13.4%,3.16% (active),58.6%,25.4%,20.7%,15.9%,13.9%,37.9%,44.6%
O=S(=O)(NCCCNc1nccc(-c2[nH]c(-c3ccccc3)nc2-c2ccc(Cl)c(O)c2)n1)c1ccc(Br)cc1,15.3%,22.1%,33.3%,72.2%,46.6%,68.4%,36.8%,24.1%,63.2%,42.6%,30%,40.3%,2.09% (active),55.8%,19.5%,14.5%,47.2%,22%
CS(=O)(=O)c1ncc(-c2ccccc2)cn1,70.9%,108%,99.3%,103%,98.6%,108%,99.5%,90.7%,111%,103%,94.4%,93.4%,95.2%,113%,91.9%,96.9%,104%,100%
CC(=O)c1nnn(-c2c(C(=O)n3nc(C)cc3C)sc(=S)n2-c2ccccc2)c1C,109%,101%,103%,120%,100%,108%,95.6%,115%,113%,111%,113%,92.2%,108%,112%,89.2%,104%,114%,104%
NC(N)=Nc1ccc(Oc2cccc(NC(N)=Nc3ccc(I)cc3F)c2)cc1,48.1%,62.3%,90.5%,65.5%,81.3%,70.1%,32.9%,75.7%,61.1%,100%,75.3%,87.6%,85%,89.5%,63.3%,90.5%,102%,79.3%
O=[N+]([O-])c1cc(/C=N/Nc2nc(N/N=C/c3ccc(Cl)c([N+](=O)[O-])c3)nc(N3CCCCC3)n2)ccc1Cl,63.2%,-18.3% (active),31%,108%,86.9%,98.8%,52.7%,-7.45% (active),53.8%,30.2%,48.2%,97.9%,92.3%,63.7%,0.909% (active),22%,67.4%,5.45% (active)
NS(=O)(=O)c1ccc(Nc2nc(N/N=C/c3ccc(Cl)cc3)nc(Nc3ccccc3)n2)cc1,19%,54.7%,67.9%,83.4%,83.6%,104%,66.8%,70.4%,64.7%,97.5%,44.8%,74.9%,57.7%,101%,38.7%,44.3%,76.4%,63.3%
Cn1cc(-c2nc(N)nnc2-c2c[nH]c3ccc(Br)cc23)c2cc(Br)ccc21,20.4%,31.1%,57.8%,79.9%,110%,72.4%,43.7%,26.8%,76.7%,46.5%,32.2%,48.8%,11.6%,29.2%,30.6%,17.6%,81.9%,27.6%
Cc1cc(C(NC(=O)CCCCCNc2cccc3c2C(=O)N(C2CCC(=O)NC2=O)C3=O)c2ccc3c(c2)OC(F)(F)O3)c(O)c2ncccc12 (stereo not drawn),26.2%,34.7%,38.6%,73.2%,73.1%,109%,37.5%,38.3%,37.7%,104%,67.6%,36.6%,27.8%,40.2%,29.5%,27.8%,79.2%,39.9%
